FBPA Giardia inh = blocks Giardia fructose-bisphosphate aldolase activity | A8B2U2 | purified Giardia FBPA | Potency, µM (doses to about 59.6 µM), usual class: inhibitors | hit rate 0.71% among 290,000 | AID 2451; note: nearly all actives have a fitted effect of over 55% in size
Target sequence (A8B2U2 whole entry, looked up): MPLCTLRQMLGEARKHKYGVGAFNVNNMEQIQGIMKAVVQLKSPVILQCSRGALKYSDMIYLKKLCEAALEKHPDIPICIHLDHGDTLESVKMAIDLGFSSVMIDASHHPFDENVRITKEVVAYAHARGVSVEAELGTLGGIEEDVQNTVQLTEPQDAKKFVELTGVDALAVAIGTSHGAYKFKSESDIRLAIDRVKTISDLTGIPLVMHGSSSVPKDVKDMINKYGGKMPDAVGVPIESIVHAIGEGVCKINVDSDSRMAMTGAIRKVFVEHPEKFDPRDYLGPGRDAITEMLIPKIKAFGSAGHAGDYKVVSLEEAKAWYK
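Giardia FBPA (40 nM reagent) was preincubated 10 min at RT with compound (up to 57.5 uM final), then substrate plus GAPDH/TPI/NAD/arsenate coupling system with diaphorase/resazurin was added; resorufin fluorescence (525/598 nm) was read after 20 min.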
Shiga inhibitor = inhibitors of Shiga toxin in Vero cells; Vero cells, Shiga toxin protein synthesis inhibition reporter; inhibition, % at 38.7 µM; hit rate 9.2% among 290,000; AID 2315; in the data active = inhibition mostly above about 28%, no sharp cut-off; inactive = mostly below about 43%
LmPK inhibitor = blocks Leishmania mexicana pyruvate kinase activity; hit rate 0.37% among 290,000; AID 1721; purified LmPK, Kinase-Glo ATP luminescence, 1 h; Potency, µM (series often up to 57.5 µM), most hits filed as inhibitors
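Kinase-Glo luminescence read after 1 h RT reaction of 0.1 nM LmPK with 0.5 mM PEP and 0.1 mM ADP. Activity scaled between uninhibited and enzyme-free controls.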
TbPYK inhibitor = blocks Trypanosoma brucei pyruvate kinase. TbPYK enzyme, Kinase-Glo Plus ATP luminescence, 45 min. Potency, µM (top dose mostly 76.8 µM), most hits filed as inhibitors. AID 624173. hit rate 0.12% among 410,000. Q57TT1; note: nearly all actives have a fitted effect of over 50% in size
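Glycolytic pyruvate kinase of T. brucei was incubated with substrate, test compound and 130 uM ADP for 45 minutes at room temperature. Luminescent Kinase-Glo Plus signal was measured after 10 minutes.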
RE007 growth inh = less growth of the S. pombe RE007 Vpr strain | S. pombe RE007 Vpr strain, BacTiter-Glo ATP luminescence, 24 h | Potency, µM (doses to about 92.2 µM), most hits filed as inhibitors | hit rate 0.21% among 360,000; active = well fitted falling curve with a large enough effect; inconclusive = small, poorly fitted or top-dose-only effect; inactive = no such curve, though single readings can be large or run the other way; note: nearly all actives have a fitted effect of over 50% in size
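Fission yeast strain RE007, carrying one chromosomally integrated HIV-1 vpr copy, was seeded at OD 0.01 in PMG+AL medium with 23 nL pinned compound. After 24 h at 30 °C and 99% humidity, viability was read by BacTiter-Glo luminescence.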
CHX counter = counter-screen hit for Shiga toxin inhibitors, cycloheximide; cell reporter, cycloheximide protein synthesis inhibition counterscreen; AID 2314; max response, %; hit rate 12% among 300,000; in the data active = max response mostly above about 13%, no sharp cut-off; inactive = mostly below about 14%; note: read at 38.3 µM for the half of the compounds with a filed dose
Numbers stand for hits; - = inactive; ? = inconclusive; . = no result shown. Many of the other results were omitted from the sample, so hits are more common in it than they were. Unless noted, calls come from the whole dose curve; as a rule, active = well fitted curve in the direction sought with a large enough effect; inconclusive = small, poorly fitted or top-dose-only effect, or another doubt; inactive = no such curve, though single readings can be large; an effect the other way counts as inactive or inconclusive.

SMILES	FBPA Giardia inh	Shiga inhibitor	LmPK inhibitor	TbPYK inhibitor	RE007 growth inh	CHX counter
O=S(=O)(c1ccc2c(c1)OCCO2)N1CCN(S(=O)(=O)c2cc(F)c(F)cc2F)CC1	.	-	.	.	.	-
CC(=O)Nc1ccc(C#Cc2ccc(NC(C)=O)cc2)cc1	-	68	-	-	-	34
CCOc1ccc(NC(=O)c2cccc3ccccc23)cc1	-	-	-	-	-	18
Cc1ccc(C2=Nc3ccccc3N(CC(=O)Nc3ccccc3C)C(=O)C2)cc1C	.	.	.	-	.	.
CCN1/C(=C/c2cc[n+](CCCS(=O)(=O)[O-])c3ccccc23)Sc2ccccc21	-	-	-	-	-	-
Cc1nc(S/C(=C/c2ccc(OCc3ccc(C(=O)O)cc3)cc2)C(=O)O)n[nH]1	-	-	-	?	-	-
O=C(Nc1nccs1)c1cc(-c2ccco2)nc2ccccc12	-	-	-	-	-	-
COc1ccccc1NC(=O)N[C@@H](Cc1c[nH]c2ccccc12)C(=O)NN	-	-	-	-	-	-
COc1cccc(/C=N/NC(=O)CSCC(=O)Nc2ccccc2)c1O	-	-	-	-	-	-
Cc1ccc(-n2ncc3c(NCC(C)C)ncnc32)c(C)c1	.	.	.	-	.	.
Cc1nn(C)c(Cl)c1/C=N/OC(=O)c1ccccc1	-	-	-	-	-	15.8
COC(=O)c1ccc(NC(=O)c2ccc(F)cc2)o1	-	-	-	-	-	-
COc1ccc(OC)c(CNC(=O)c2nn(-c3ccc(OC)c(Cl)c3)c(=O)c3c2c2ccccc2n3C)c1	.	.	.	-	.	.
O=C(Nc1ccc2c(c1)CCC2)c1ccc(Br)o1	-	76	-	-	?	44
COc1cc2ccccc2cc1C(=O)Nc1cccnc1	-	76	-	-	-	33
Cc1nn(-c2ccccc2)c(Cl)c1/C=N/NC(=O)CNC(=O)c1ccccc1Cl	-	-	-	-	-	18.2
CCN1CCN(c2cc(C)c3cc(NC(=O)CCC(=O)N4CCN(c5ccccc5OC)CC4)ccc3n2)CC1	-	-	-	-	-	17
CCCn1nnnc1SCC(=O)c1ccc2c(c1)OCCO2	-	74	-	-	-	36
Cn1c(=O)[nH]c(=O)c2c1nc(N1CCOCC1)n2CCCSc1ncccn1	-	-	-	-	-	11
Cc1ccc(S(=O)(=O)c2nc(-c3ccccc3Cl)oc2N(C)C)cc1	.	86.1	-	-	-	57.0
COc1ccc(C)cc1NC(=O)NC(C)c1c(-n2cccc2)sc(C)c1C (stereo not given)	.	.	.	-	.	.
COc1ccc(N2C(=O)CC(N3CCC(O)(c4cccc(C(F)(F)F)c4)CC3)C2=O)cc1 (stereo not given)	-	-	-	-	32µM	-
COCCNC(=O)c1cc2oc3ccccc3c2n1C	-	89.5	-	-	-	62.0
COc1ccc(-c2cc(C(=O)Nc3cccc(S(=O)(=O)NCc4ccco4)c3)c3ccccc3n2)cc1OC	-	-	-	-	-	21.0
COc1ccc(C2N=C(c3ccccc3)NO2)cc1OC (stereo not given)	-	86.7	-	-	-	21.9
SMILES	FBPA Giardia inh	Shiga inhibitor	LmPK inhibitor	TbPYK inhibitor	RE007 growth inh	CHX counter
Cc1ccnc(NCc2ccc(Br)cc2)c1	-	35	-	-	-	38
CC1=NOC(=O)/C1=C\c1ccc(-c2ccc(Cl)c(C(=O)O)c2)o1	-	-	-	-	-	-
Cc1cc2n(n1)SC(Nc1cccc3ccccc13)N2 (stereo not given)	-	52	-	-	-	27
N#Cc1cc(C#N)c(N2CCN(c3cccc(Cl)n3)CC2)nc1N	-	89	-	-	-	67
Brc1ccc(CSc2nnc3ccccn23)cc1	-	50	-	-	-	26
COc1ccc(N2C(=O)C3C(c4ccc(C(=O)O)cc4)NC(Cc4ccccc4)(C(=O)O)C3C2=O)c([N+](=O)[O-])c1 (stereo not given)	-	-	-	-	-	-
CC(C)C(CC(=O)NCc1ccco1)c1ccco1 (stereo not given)	-	-	-	-	-	-
O=C(NCc1ccc(F)cc1)c1cc(-c2cccs2)on1	-	-	-	-	-	25.7
O=C1c2cccc3c([N+](=O)[O-])ccc(c23)C(=O)N1CCc1ccccn1	-	-	-	-	-	-
CCc1cc2c(-c3ccccc3)cc(=O)oc2c2c1OCN(Cc1ccc(F)cc1)C2	.	.	.	-	.	.

Screening results as filed in PubChem BioAssay.
